Laboratory results as given in PubChem BioAssay (NCATS).
A number with no mark means an inactive call. Inconclusive results are not listed. Active and inactive are the calls of the source. Unless noted, the call rests on the fitted dose curve; in most records, active means well fitted curve in the direction sought with a large enough effect; inconclusive means small, poorly fitted or top-dose-only effect, or another doubt; inactive means no such curve, though single readings can be large; an effect the other way counts as inactive or inconclusive.

Columns and labels:
[1] = target: Lysosomal acid glucosylceramidase (Homo sapiens) (UniProt P04062); test: Glucocerebrosidase-p2 (AID 348; in the data active means potency below about 10 µM; further: potency means the concentration at half of the fitted maximal effect); settings: purified GBA, blue fluorogenic substrate, 40 min
How it was run: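 Normal human glucocerebrosidase (0.2 nM) with blue fluorogenic substrate (80 uM final) in citrate/phosphate pH 5.9 with 10mM sodium taurocholate, 0.01% tween-20; 40 min RT, NaOH/glycine stop; fluorescence Ex 365/Em 440; AC50 from a titration from 0.6 nM upwards.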

[2] = AP1 Signaling Pathway (AID 357; active means well fitted curve in either direction with a large enough effect, not every such curve was filed as active;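 further: ME-180 reporter cells stimulated with EGF at its EC50 level; on the % scale 0 is the no-effect control and ±100 the full control effect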); settings: ME-180 AP-1-bla reporter, EGF-induced, beta-lactamase ratio, 5 h; at 7.69 µM (top of the series) unless noted
How it was run: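 Cells are seeded overnight, exposed to compound titrations and an EC50 level of EGF for 5 hours at 37 °C, then loaded with CCF4 dye for 2.5 hours. Beta-lactamase activity under the AP-1 element is read as a blue/green ratio.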

[3] = target: Cytochrome P450 1A2 (Homo sapiens) (UniProt P05177); test: p450-cyp1a2 (AID 410; calls by dose curve; further: potency means the concentration at half of the fitted maximal effect); settings: recombinant CYP1A2, luciferin-ME demethylation, luminescence; series mostly up to 57 µM
How it was run: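 Read-out is luminescence from luciferin produced by CYP1A2 demethylation of Luciferin-ME (100uM, at Km). Detection reagent stopped the 60 min NADPH-dependent reaction; signals were normalized to 57 uM furafylline.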

[4] = NFAT Signaling Pathway (AID 444; active means well fitted curve in either direction with a large enough effect, not every such curve was filed as active;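 further: carbachol stimulus at about its EC50 of 1 µM final; on the % scale 0 is the no-effect control and ±100 the full control effect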); settings: Jurkat NFAT-bla M1, carbachol, beta-lactamase ratio, 5 h; at 7.69 µM (top of the series) unless noted
How it was run: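 Read-out: CCF4 FRET ratio (460 nm/530 nm) after 1 h RT dye loading, used for %activity and AC50 from titration series. Cells: Jurkat NFAT-β-lactamase/M1 line, treated with compound plus 1 uM carbachol for 5 h, 37 °C.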

[5] = Stat Signaling Pathway (AID 446; active means well fitted curve in either direction with a large enough effect, not every such curve was filed as active;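 further: ME-180 cervical cancer cells given 40 pM IL-6 alongside compound; SIE-controlled beta-lactamase reporter measured as 460/530 nm FRET emission ratio; on the % scale 0 is the no-effect control and ±100 the full control effect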); settings: ME-180 SIE beta-lactamase reporter, IL-6 stimulated, 5 h; at 7.69 µM (top of the series) unless noted
How it was run: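 Compound effects on IL-6-induced STAT reporter activity were measured in ME-180 cells. After overnight culture, cells were co-treated with 40 pM IL-6 for 5 hrs before beta-lactamase substrate loading at room temperature.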

[6] = target: Glucocorticoid receptor (Homo sapiens) (UniProt P04150); test: GR-GFP Redistribution (AID 450;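 active means compounds whose dose series gives a full or clear partial fitted curve of increased nuclear translocation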; further: potency means the concentration at half of the fitted maximal effect); settings: U2OS GR-GFP nuclear translocation, laser cytometry, 2 h
[7] = target: Glucocorticoid receptor (Homo sapiens) (UniProt P04150); test: GR-EFC Redistribution (AID 451; calls by dose curve; further: potency means the concentration at half of the fitted maximal effect); settings: CHO-K1 GR-EFC translocation, beta-gal luminescence, 2 h
How it was run: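 Translocation of GR-ED fusion to nuclear EA restores b-gal, read by luminescence after 1 h room-temperature detection. Engineered CHO-K1 biosensor cells, 1,000/well, exposed 2 h at 37 C to titrations up to 46 uM final.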

[8] = target: Mitogen-activated protein kinase 10 (Mus musculus) (UniProt Q61831); test: JNK3 AlphaScreen Assay (AID 530; active means well fitted curve in either direction with a large enough effect, not every such curve was filed as active;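 further: kinase came from lysate of stimulated human HepG2 cells; signal reports phosphorylation of biotinylated GST-cJun 1-79 at Ser73 with 10 µM ATP; on the % scale 0 is the no-effect control and ±100 the full control effect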); settings: JNK3 lysate, c-Jun phosphorylation; series mostly up to 57.1 µM
How it was run: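 Kinase buffer: 20 mM Tris-HCl pH 7.6, 10 mM MgCl2, 1 mM DTT, 0.1 mM Na3VO4, 0.01% Tween-20; ATP 10 uM. Substrate biotin-GST-cJun(1-79), enzyme from activated HepG2 lysates. Detection by Ser73 phospho-antibody AlphaScreen.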

[9] = target: Cytochrome P450 3A4 (Homo sapiens) (UniProt P08684); test: qHTS Assay for Activators of Cytochrome P450 3A4 (AID 885); settings: recombinant CYP3A4, Luciferin-PPXE luminescence, 60 min; series mostly up to 57.1 µM; further: nearly all actives have a fitted effect of over 65% in size
How it was run: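 CYP3A4 activity: Luciferin-PPXE O-dealkylation, 25uM substrate, 200mM KPO4, RT throughout. Read-out is luciferase luminescence; higher values reflect activation.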

[10] = target: Cytochrome P450 2C19 (Homo sapiens) (UniProt P33261); test: qHTS Assay for Inhibitors and Substrates of Cytochrome P450 2C19 (AID 899); settings: recombinant CYP2C19, luciferin-H EGE luminescence; series mostly up to 57.1 µM; further: potency means the concentration at half of the fitted maximal effect; nearly all actives have a fitted effect of over 60% in size
How it was run: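 Luminescence readout of luciferin formed from 10uM Luciferin-H EGE (KM level) by 5 nM CYP2C19 in 50mM KPO4. 60 min NADPH-driven reaction at 37C after 10 min compound preincubation; data scaled to 57uM ketoconazole inhibition.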

[11] = target: Dual specificity protein kinase CLK4 (Homo sapiens) (UniProt Q9HAZ1); test: qHTS Assay for Inhibitors of CDC-like Kinase 4 (Kinase-Glo Assay) (AID 1770); settings: recombinant Clk4, Kinase-Glo ATP depletion luminescence; series mostly up to 66.7 µM; further: nearly all actives have a fitted effect of over 65% in size; further: potency means the concentration at half of the fitted maximal effect
How it was run: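 Inhibition was judged from remaining ATP, measured by Ultra-Glo luciferase bioluminescence after Clk4 (25 nM) had acted on RS peptide at 1 uM ATP for 4.5 hours, room temperature.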

[12] = target: Dual specificity protein kinase CLK4 (Homo sapiens) (UniProt Q9HAZ1); test: qHTS Assay for Inhibitors of CDC-like Kinase 4 (ADP-Glo Assay) (AID 1771); settings: recombinant CLK4, ADP-Glo luminescence; series mostly up to 80 µM; further: nearly all actives have a fitted effect of over 70% in size; further: potency means the concentration at half of the fitted maximal effect
How it was run: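 In this ADP-Glo format, 1 uM ATP and 100 uM RS peptide served as substrates for 25 nM Clk4 in Mg2+/EGTA/DTT/Triton buffer; reactions ran 1 hr at room temperature before luminescent ADP quantification.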

[13] = target: Dual specificity protein kinase CLK4 (Homo sapiens) (UniProt Q9HAZ1); test: qHTS Assay for Inhibitors of CDC-like Kinase 4 (ADP-FP Assay) (AID 1795); settings: Transcreener ADP fluorescence polarization; series mostly up to 50 µM; further: nearly all actives have a fitted effect of over 60% in size; further: potency means the concentration at half of the fitted maximal effect
How it was run: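 Inhibition of ADP formation by 6.25 nM Clk4 is measured using 1 uM ATP and 100 uM RS repeat peptide over one hour. Produced ADP displaces a fluorescent tracer from antibody, lowering polarization.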

[14] = target: Ubiquitin carboxyl-terminal hydrolase 1 (Homo sapiens) (UniProt O94782); test: Inhibitors of USP1/UAF1: Pilot qHTS (AID 504865); settings: purified USP1/UAF1, Ub-rhodamine cleavage fluorescence; series mostly up to 54.9 µM;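 further: rhodamine fluorescence freed from ubiquitin-rhodamine substrate followed over time; top concentration of the series differs between compounds; on the % scale 0 is the no-effect control and ±100 the full control effect; nearly all actives have a fitted effect of over 35% in size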
How it was run: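 Kinetic fluorescence assay: 1nM USP1/UAF1, 15 min compound preincubation, then 150nM Ub-Rho; 480/540 nm.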

[15] = Primary qHTS for small molecule stabilizers of the endoplasmic reticulum resident proteome: Secreted ER Calcium Modulated Protein (SERCaMP) assay (AID 1508630); settings: SH-SY5Y GLuc-SERCaMP (Gaussia luciferase released on ER calcium loss) secretion, thapsigargin, luminescence; series mostly up to 38.4 µM; further: on the % scale 0 is the no-effect control and ±100 the full control effect
How it was run: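 The SH-SY5Y reporter protocol was run at 3 concentrations up to 38.3 uM (primary) or 11 concentrations (follow-up): 16 h compound, 100 nM thapsigargin for 4 h, then extracellular luciferase luminescence.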

[16] = target: 3',5'-cyclic-AMP phosphodiesterase 4B (Homo sapiens) (UniProt Q07343); test: qHTS Assay for Inhibitors of PDE-IV (AID 607; active means well fitted activation curve with a large enough effect in the main read-out, with a control signal flat, not every such curve was filed as active; further: % of control where 0% means no effect); settings: HEK293 ACTOne CNG channel cells, membrane potential fluorescence; series mostly up to 22.9 µM
How it was run: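 ACTOne HEK293 cells carry a modified cAMP-gated CNG channel and express endogenous PDE4; plated 1000 cells/well, compounds up to 22.9 uM final. Membrane-potential dye fluorescence (ex 535/em 590) was read; parental cells received 10 uM forskolin + 100 uM RO 20-1724.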

[17] = target: Cytochrome P450 2D6 (Homo sapiens) (UniProt P10635); test: qHTS Assay for Inhibitors and Substrates of Cytochrome P450 2D6 (AID 891); settings: recombinant CYP2D6, luciferin-ME EGE luminescence; series mostly up to 57.1 µM; further: potency means the concentration at half of the fitted maximal effect; nearly all actives have a fitted effect of over 60% in size
How it was run: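 Luminescent read-out of luciferin formed by 5 nM human CYP2D6 demethylating 30 uM Luciferin-ME EGE (Km level) over 60 min at room temperature after NADPH regeneration addition. Data normalized to full inhibition by 1.43 uM quinidine.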

[18] = target: Cytochrome P450 3A4 (Homo sapiens) (UniProt P08684); test: qHTS Assay for Inhibitors and Substrates of Cytochrome P450 3A4 (AID 884); settings: recombinant CYP3A4, Luciferin-PPXE luminescence; series mostly up to 57.1 µM; further: potency means the concentration at half of the fitted maximal effect; nearly all actives have a fitted effect of over 50% in size
How it was run: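 Luminescent readout of luciferin produced by CYP3A4 (20 nM) dealkylation of Luciferin-PPXE, 25 uM (its KM). NADPH-driven reaction ran 60 min at RT after 10 min compound preincubation; data scaled to 57 uM ketoconazole as 100% inhibition.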

[19] = target: Cytochrome P450 2C9 (Homo sapiens) (UniProt P11712); test: qHTS Assay for Inhibitors and Substrates of Cytochrome P450 2C9 (AID 883); settings: recombinant CYP2C9, luciferin-H luminescence, 60 min; series mostly up to 57.1 µM; further: potency means the concentration at half of the fitted maximal effect; nearly all actives have a fitted effect of over 60% in size
How it was run: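 Luminescent read-out of deoxyluciferin hydroxylation, normalized to 57uM sulphaphenazole (AC100). Reaction: 10nM enzyme, 100uM Luciferin-H (equal to KM), 25mM KPO4, 10 min compound preincubation, then 60 min with NADPH regeneration, both at 37C.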

[20] = qHTS Assay for Identification of Small Molecule Agonists for Hypoxia Response Element Signaling Pathway (AID 914; active means well fitted activation curve with a large enough effect in the signal ratio, with a control signal flat, not every such curve was filed as active; the % refers to the signal ratio; further: potency means the concentration at half of the fitted maximal effect); settings: ME-180 (cervical carcinoma) HRE-bla reporter, beta-lactamase ratio, CoCl2, 17 h; activation: stronger effect = higher value
How it was run: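 Cells were plated overnight, pin-dosed with compound in a titration series, co-stimulated with EC50 CoCl2 and incubated 17 hours at 37 degrees Celsius. CCF4 substrate was then loaded, and AC50 values came from the 460nm/530nm ratio.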

Chain of 3',5'-cyclic-AMP phosphodiesterase 4B (Homo sapiens) (Q07343 whole entry, looked up): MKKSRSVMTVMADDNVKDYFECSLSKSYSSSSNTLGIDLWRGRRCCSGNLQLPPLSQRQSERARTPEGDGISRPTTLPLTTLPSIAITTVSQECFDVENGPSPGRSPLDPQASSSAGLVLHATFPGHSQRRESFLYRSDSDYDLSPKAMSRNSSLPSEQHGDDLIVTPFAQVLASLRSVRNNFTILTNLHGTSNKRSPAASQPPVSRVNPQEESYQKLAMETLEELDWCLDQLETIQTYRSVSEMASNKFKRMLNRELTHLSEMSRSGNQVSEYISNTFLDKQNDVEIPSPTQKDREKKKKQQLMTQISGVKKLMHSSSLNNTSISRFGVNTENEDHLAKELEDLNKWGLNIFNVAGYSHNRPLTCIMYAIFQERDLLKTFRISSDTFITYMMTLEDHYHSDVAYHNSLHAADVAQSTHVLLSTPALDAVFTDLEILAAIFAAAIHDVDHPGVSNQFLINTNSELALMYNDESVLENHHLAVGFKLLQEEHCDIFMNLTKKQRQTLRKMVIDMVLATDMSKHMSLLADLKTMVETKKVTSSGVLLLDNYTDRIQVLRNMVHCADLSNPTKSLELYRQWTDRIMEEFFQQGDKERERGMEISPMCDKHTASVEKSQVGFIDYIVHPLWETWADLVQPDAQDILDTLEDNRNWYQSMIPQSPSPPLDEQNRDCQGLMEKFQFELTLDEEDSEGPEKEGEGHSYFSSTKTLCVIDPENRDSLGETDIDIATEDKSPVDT
Chain of Cytochrome P450 3A4 (Homo sapiens) (P08684 whole entry, looked up): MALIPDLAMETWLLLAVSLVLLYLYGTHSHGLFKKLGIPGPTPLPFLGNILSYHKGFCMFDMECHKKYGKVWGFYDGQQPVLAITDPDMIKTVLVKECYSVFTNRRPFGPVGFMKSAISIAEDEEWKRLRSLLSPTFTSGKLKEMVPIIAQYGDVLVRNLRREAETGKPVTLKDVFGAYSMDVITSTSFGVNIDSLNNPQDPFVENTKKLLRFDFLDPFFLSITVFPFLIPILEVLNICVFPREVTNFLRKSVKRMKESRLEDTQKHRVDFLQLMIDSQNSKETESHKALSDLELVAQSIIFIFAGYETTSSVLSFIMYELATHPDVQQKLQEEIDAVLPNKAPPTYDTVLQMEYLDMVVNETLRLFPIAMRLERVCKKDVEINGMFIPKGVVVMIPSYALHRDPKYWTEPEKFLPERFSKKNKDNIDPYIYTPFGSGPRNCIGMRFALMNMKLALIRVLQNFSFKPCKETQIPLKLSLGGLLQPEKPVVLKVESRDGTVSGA
Chain of Ubiquitin carboxyl-terminal hydrolase 1 (Homo sapiens) (O94782 whole entry, looked up): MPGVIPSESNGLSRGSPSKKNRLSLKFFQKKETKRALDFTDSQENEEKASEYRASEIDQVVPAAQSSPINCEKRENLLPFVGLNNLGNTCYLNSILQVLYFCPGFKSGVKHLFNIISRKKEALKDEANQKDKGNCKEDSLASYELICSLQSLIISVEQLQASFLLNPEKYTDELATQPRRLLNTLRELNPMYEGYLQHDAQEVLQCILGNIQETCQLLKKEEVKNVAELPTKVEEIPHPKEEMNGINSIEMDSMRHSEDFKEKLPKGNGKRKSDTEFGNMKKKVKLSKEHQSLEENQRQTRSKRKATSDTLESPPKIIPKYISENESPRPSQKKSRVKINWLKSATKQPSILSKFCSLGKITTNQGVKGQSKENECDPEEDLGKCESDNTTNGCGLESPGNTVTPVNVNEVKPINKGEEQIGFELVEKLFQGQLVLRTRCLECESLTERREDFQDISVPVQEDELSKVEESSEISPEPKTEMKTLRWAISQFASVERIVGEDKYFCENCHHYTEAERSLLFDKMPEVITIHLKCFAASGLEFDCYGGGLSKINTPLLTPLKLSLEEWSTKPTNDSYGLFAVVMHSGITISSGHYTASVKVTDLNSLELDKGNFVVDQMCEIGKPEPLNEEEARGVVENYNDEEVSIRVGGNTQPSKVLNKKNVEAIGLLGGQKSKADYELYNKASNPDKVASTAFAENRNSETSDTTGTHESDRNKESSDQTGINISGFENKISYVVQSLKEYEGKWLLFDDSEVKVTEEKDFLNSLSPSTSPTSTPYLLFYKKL
Chain of Glucocorticoid receptor (Homo sapiens) (P04150 whole entry, looked up, the tested form may be a part): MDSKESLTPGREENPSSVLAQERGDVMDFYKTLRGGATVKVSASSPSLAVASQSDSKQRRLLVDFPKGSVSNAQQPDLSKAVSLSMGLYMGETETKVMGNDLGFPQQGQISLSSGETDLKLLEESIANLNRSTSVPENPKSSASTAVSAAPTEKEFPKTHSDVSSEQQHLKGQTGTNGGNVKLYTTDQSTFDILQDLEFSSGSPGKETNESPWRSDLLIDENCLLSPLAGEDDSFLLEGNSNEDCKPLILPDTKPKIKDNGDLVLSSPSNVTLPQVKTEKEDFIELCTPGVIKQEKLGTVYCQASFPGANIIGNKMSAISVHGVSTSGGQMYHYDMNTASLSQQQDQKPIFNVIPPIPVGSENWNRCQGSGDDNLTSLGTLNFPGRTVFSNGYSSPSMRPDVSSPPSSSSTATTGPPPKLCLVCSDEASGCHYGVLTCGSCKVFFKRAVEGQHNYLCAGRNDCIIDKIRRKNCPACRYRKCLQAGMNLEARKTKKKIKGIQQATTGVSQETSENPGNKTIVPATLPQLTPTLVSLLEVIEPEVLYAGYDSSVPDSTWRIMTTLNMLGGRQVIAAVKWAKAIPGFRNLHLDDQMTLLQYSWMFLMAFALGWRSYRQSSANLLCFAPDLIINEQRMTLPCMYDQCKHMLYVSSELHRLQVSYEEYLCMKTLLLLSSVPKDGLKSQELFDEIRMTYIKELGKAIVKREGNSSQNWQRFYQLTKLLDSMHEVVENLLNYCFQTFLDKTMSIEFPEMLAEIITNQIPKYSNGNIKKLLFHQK
Chain of Cytochrome P450 2D6 (Homo sapiens) (P10635 whole entry, looked up): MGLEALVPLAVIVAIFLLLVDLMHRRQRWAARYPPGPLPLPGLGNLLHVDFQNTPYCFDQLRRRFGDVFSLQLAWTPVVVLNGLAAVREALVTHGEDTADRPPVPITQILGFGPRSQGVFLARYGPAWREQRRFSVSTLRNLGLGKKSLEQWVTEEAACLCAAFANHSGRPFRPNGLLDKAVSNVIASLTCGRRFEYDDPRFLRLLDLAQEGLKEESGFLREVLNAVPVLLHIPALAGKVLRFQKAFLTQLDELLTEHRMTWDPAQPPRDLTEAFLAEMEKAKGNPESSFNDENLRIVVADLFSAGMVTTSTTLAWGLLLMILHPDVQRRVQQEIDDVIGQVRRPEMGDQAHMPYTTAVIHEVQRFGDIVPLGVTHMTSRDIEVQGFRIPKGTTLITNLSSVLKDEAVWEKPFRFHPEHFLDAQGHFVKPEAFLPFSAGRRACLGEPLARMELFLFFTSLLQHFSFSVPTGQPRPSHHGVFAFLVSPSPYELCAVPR
Chain of Lysosomal acid glucosylceramidase (Homo sapiens) (P04062 whole entry, looked up): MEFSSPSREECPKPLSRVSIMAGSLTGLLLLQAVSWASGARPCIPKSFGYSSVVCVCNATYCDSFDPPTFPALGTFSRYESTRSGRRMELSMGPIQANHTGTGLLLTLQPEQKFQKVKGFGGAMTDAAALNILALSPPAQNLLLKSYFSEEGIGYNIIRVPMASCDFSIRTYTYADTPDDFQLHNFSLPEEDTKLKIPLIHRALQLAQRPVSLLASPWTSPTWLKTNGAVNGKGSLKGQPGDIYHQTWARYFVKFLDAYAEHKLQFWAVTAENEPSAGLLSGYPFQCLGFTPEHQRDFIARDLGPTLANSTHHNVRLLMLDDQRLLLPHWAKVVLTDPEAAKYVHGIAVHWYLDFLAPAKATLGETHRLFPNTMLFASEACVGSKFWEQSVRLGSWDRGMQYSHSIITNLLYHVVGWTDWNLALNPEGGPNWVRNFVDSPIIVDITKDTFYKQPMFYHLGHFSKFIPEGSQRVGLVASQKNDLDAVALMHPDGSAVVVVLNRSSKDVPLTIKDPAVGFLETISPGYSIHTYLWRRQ
Chain of Dual specificity protein kinase CLK4 (Homo sapiens) (Q9HAZ1 whole entry, looked up): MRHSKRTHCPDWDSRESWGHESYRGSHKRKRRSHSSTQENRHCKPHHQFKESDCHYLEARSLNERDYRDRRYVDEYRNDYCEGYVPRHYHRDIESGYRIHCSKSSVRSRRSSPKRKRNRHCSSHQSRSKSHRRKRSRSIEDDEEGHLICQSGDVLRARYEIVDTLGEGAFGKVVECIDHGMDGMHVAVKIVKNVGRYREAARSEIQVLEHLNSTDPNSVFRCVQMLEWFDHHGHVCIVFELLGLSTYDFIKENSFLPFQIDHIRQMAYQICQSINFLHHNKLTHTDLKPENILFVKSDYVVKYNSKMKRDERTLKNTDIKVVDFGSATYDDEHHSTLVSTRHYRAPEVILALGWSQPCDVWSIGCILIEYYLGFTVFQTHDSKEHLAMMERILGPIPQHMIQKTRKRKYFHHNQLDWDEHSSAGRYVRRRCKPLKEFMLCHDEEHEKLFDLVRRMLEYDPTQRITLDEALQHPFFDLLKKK
Chain of Cytochrome P450 2C19 (Homo sapiens) (P33261 whole entry, looked up): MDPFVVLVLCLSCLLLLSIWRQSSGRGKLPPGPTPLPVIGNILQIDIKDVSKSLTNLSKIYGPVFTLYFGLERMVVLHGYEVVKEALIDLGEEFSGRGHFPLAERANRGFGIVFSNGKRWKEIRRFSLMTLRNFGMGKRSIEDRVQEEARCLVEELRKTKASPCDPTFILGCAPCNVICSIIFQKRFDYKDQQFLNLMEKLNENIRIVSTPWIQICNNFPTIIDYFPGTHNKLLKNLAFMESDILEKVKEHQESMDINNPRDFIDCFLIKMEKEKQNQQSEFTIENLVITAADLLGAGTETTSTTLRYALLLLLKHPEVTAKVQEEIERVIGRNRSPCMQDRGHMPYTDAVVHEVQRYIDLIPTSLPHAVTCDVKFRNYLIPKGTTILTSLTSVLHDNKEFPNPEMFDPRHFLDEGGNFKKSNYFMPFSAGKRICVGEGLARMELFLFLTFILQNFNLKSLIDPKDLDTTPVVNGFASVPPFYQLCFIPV

Compound | Potency [1] | activity change, negative = inhibition [2] [%] | Potency [3] | activity change, negative = inhibition [4] [%] | activity, negative = inhibition [5] [%] | Potency [6] [µM] | Potency [7] [µM] | Potency [8] | Potency [9] | Potency [10] | Potency [11] | Potency [12] | Potency [13] | Potency [14] | outcome [15] | Potency [16] | Potency [17] | Potency [18] | Potency [19] | Potency [20]
CN(Cc1ccco1)c1ncnc2ccc(-c3ccccc3C#N)cc12 | > 11.4 µM | -26.1 | 1 µM (active) | 7.18 | 14.4 | > 46 | > 46 | inactive | inactive | 1.26 µM (active) | 11.2 µM (active) | 7.08 µM (active) | inactive | inactive | inactive | – | – | – | – | –
CS(=O)(=O)Nc1cccc(-c2nccc(Nc3ccc(F)cc3)n2)c1 | > 11.4 µM | -12.6 | 0.126 µM (active) | 2.44 | -20.3 | > 46 | > 46 | inactive | inactive | – | 15.8 µM (active) | 10 µM (active) | 11.2 µM (active) | – | inactive | inactive | – | – | – | –
N#Cc1cccc(-c2nccc(NCc3cccs3)n2)c1 | > 11.4 µM | -27.8 | 0.251 µM (active) | 11.9 | -14.7 | > 46 | > 46 | inactive | inactive | 3.98 µM (active) | 7.08 µM (active) | 6.31 µM (active) | 8.91 µM (active) | inactive | inactive | – | – | – | – | –
COCCn1c(=O)c(-c2cccc(Cl)c2)nc2cncnc21 | > 11.4 µM | -9.58 | 0.631 µM (active) | 12.1 | -4.06 | > 9.22 | > 46 | inactive | inactive | – | inactive | inactive | inactive | – | inactive | inactive | – | – | – | –
CN(C)Cc1ccccc1-c1nc(NC2CC2)c2ccccc2n1 | > 11.4 µM | 1.1 | 5.01 µM (active) | -22.4 | 7.64 | > 46 | > 46 | inactive | inactive | – | inactive | inactive | inactive | inactive | inactive | – | 3.98 µM (active) | – | – | –
CN(C)Cc1ccccc1-c1nccc(N(C)Cc2ccco2)n1 | > 11.4 µM | -20 | 7.94 µM (active) | -23.2 | 0.0679 | > 46 | > 46 | inactive | inactive | – | inactive | inactive | inactive | inactive | inactive | – | 0.794 µM (active) | – | – | –
COc1ccc(CNc2nc(-c3cccc(C#N)c3)nc3ccccc23)c(OC)c1 | > 11.4 µM | -19.2 | 2.51 µM (active) | – | -10.1 | > 46 | > 46 | inactive | inactive | – | inactive | inactive | inactive | inactive | inactive | – | – | 2.51 µM (active) | – | –
CNc1ncnc2ccc(-c3cccc(OC)c3)cc12 | > 11.4 µM | -19.8 | 0.501 µM (active) | – | -20.2 | > 46 | > 46 | inactive | – | – | 0.501 µM (active) | 0.501 µM (active) | 0.282 µM (active) | inactive | inactive | inactive | – | – | 0.501 µM (active) | –
CN(C)c1ccc(-c2nc(NCCc3cnc[nH]3)c3ccccc3n2)cc1 | 6.71 µM (active) | 0.922 | 0.631 µM (active) | – | 15.6 | > 46 | > 46 | inactive | inactive | 1.58 µM (active) | 28.2 µM (active) | 22.4 µM (active) | inactive | inactive | inactive | inactive | 7.94 µM (active) | 2.51 µM (active) | – | –
CN(C)c1ncc2nc(-c3ccccc3)c(=O)n(CCC#N)c2n1 | > 11.4 µM | -4.57 | 1.58 µM (active) | – | – | > 9.22 | > 46 | inactive | – | – | inactive | inactive | inactive | inactive | inactive | – | – | – | – | –
COc1ccc(-c2nc3cnc(N(C)C)nc3n(-c3ccccc3)c2=O)cc1 | > 11.4 µM | 0.239 | – | 3.47 | 3.24 | > 9.22 | > 46 | inactive | – | – | inactive | inactive | inactive | inactive | inactive | – | – | – | – | –
CCNc1ncc2nc(-c3cn(C)c4ccccc34)c(=O)n(Cc3ccc(F)cc3)c2n1 | > 11.4 µM | -5.76 | 15.8 µM (active) | 2.58 | – | > 9.22 | > 46 | inactive | inactive | – | inactive | inactive | inactive | inactive | inactive | inactive | – | – | – | 2.51 µM (active)
